The campaign covered roughly 190,000 compounds. About 1,300 (0.68%) were called active. This excerpt belongs to a sample that is enriched for actives. Unmarked numbers belong to inactive results. No stated cut-off is given here; in the data, active means inhibition above about 50%; inactive means the rest.

Broadly, the inhibition is the relative decrease from the control value, in per cent.

Sequence of Mannose-6-phosphate isomerase (Homo sapiens) (P34949 whole entry, looked up): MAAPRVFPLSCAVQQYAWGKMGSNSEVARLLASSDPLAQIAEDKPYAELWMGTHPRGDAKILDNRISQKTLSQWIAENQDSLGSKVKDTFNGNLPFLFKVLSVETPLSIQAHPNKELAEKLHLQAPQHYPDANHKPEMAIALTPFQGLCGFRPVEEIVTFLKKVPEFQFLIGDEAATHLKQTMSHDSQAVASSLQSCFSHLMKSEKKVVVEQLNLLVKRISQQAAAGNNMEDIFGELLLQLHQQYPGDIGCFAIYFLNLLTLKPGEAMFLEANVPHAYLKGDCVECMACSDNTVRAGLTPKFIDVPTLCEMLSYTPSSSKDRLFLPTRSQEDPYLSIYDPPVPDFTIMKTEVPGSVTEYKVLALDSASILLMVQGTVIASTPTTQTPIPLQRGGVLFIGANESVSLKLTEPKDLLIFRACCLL

This experiment concerns the target Mannose-6-phosphate isomerase (Homo sapiens) (UniProt P34949). Description: human PMI inhibitors, high substrate, primary screen, biochemical, fluorescence intensity, high mannose 6-phosphate (AID 1220). The following applies: recombinant PMI enzyme, coupled fluorescence intensity; at 20 µM; stronger effect = higher value.
As for `CCn1c(CNc2ccc(F)cc2)nnc1SCC(=O)N1CCCc2ccccc21`, the inhibition is 27.9%.

`CCOC(=O)/C(C#N)=C/c1ccc(OC)c(OC)c1`: the inhibition is 5%. Then `O=[N+]([O-])c1cc(C(F)(F)F)ccc1NCCOc1ccccc1`, with 9%; and `OCCNC(=S)Nc1ccc(Oc2ccccc2)cc1`, with 2.2%. Next, `O=C(Nc1ccc2nc(-c3ccccn3)c(-c3ccccn3)nc2c1)N1CCOCC1`: 62.6% (active). Then `COCc1cc([C@@H]2C[C@H]3CN(c4ccccc4)C(=O)[C@]34CCCN24)ccc1OC`, with 13.6%; and `COc1cc(C(=O)OCCNC(=O)c2ccncc2)cc(OC)c1OC`, with -20%. Take `CC(C)NC(=O)c1ccccc1NC(=O)Cc1ccc(Cl)cc1`: the inhibition is -7.2%.

On to `Cc1ccc(C(=O)NNc2cc(N3CCCC3)nc(N3CCCC3)n2)cc1`, for which the inhibition was 51.4% (active). Take `FC(F)(F)C1=CC(c2ccccc2)=NCCN1`: the inhibition was 0.2%. Then `O=C(N/N=C/c1cccc([N+](=O)[O-])c1)c1ccc(COc2ccccc2-c2ccccc2)cc1`, with 0.3%.

Consider `CCOC(=O)Cc1csc(SCC(=O)NC(C)C23CC4CC(CC(C4)C2)C3)n1` (stereo not given), for which the inhibition was 51% (active).

`COC(=O)[C@@H](N)Cc1ccc(O)cc1`: the inhibition was 6.4%. Take `COc1ccc(/C=C2\CC/C(=C\c3ccc(OC)c(OC)c3)C2=O)cc1OC`: the inhibition was 20.6%. Then `COC(=O)Cc1csc(Nc2ccc(F)c(Cl)c2)n1`, with -0.3%. For `Oc1[nH]c2ccccc2c1C=Nc1ccc2c(c1)OCO2`, the inhibition was 8.6%. Next, `CC1(C)CC(=O)C2=C(C1)OC(N)=C(C#N)C2c1ccccc1[N+](=O)[O-]` (stereo not given): 47.5%; `COc1cc(OC)c2c(c1)OC(c1ccc(OC)c(OC)c1)C(O)C2=O` (stereo not given): 1.6%; `CCOC(=O)c1nc(N)c(=O)n(-c2ccc(C)cc2)n1`: -8.9%. `CN1CCOCCOCCN(C)C(=O)N2CCOCCOCCN(CCOCC2)C1=O`: the inhibition is 3%. Then `O=C1c2ccccc2C(=O)c2c1oc(C(F)(F)F)c2C(=O)c1ccccc1`, with -32.9%; and `Cc1cccc(NC2=C(NC(=O)c3ccccc3)C(=O)c3ccccc3C2=O)c1`, with 6.2%; and `COc1ccc(NC(=O)CSc2ccc(F)cc2)cc1S(=O)(=O)N1CCCCC1`, with 8.6%. Next, `CCOc1ccc(-c2csc(NC(=O)CSC3=NC(=O)CN3C(C)=O)n2)c2ccccc12`: 14.8%. Next, `CCOc1cccc(C2c3c(oc4cc(C)c(C)cc4c3=O)C(=O)N2CCCN(C)C)c1` (stereo not given): -0.5%; `CN1C(=O)/C(=C\C=C2/CCCN2C)N(C)C1=S`: 30.5%; `C#CCNC(=O)C1=C[C@@H](c2ccccc2)C[C@@H](OCc2ccc(CO)cc2)O1`: 28.3%. Turning to `Cc1ccc(C)n1-c1ccc(N(C)C)cc1`, the inhibition was 66.1% (active). Then `COc1ccc(C2C(C#N)=C(N)N(c3ncn[nH]3)C3=C2C(=O)CCC3)cc1` (stereo not given), with 43.2%; and `COC(=O)c1ccc(C(=O)Nc2ccc(C(C)C)cc2N)cc1`, with -2.9%. Next, `O=C1CNC(=S)N1c1nc(-c2ccccc2)cs1`: 0.9%; `Cc1ccc(NC(=S)Nc2cccc3cnccc23)cc1C`: -34.8%. Next, `N#CC1=C(N)Oc2c(ccc3ccccc23)C1c1cccs1` (stereo not given): 3.4%.

With `CC(C)C(c1nnnn1Cc1ccc(F)cc1)N1CCN(C2CCCC2)CC1` (stereo not given), the inhibition was 3%. Next, `CCN(CCO)c1ccc(NC(=S)Nc2cccc(S(=O)(=O)N(C)C)c2)cc1`: 54.1% (active); `CC1CCCC(NC(=O)CC2Nc3ccccc3NC2=O)C1C` (stereo not given): -4.1%. For the molecule `Cc1ccc(S(=O)(=O)N2CCC(C(=O)NCCCN3CCCCCC3)CC2)cc1`, the inhibition was -3.9%. For the molecule `CCNc1sc(C(=O)c2cccs2)c(N)c1-c1nc2ccccc2s1`, the inhibition is -5.3%. Then `CCOc1cc(N2CCOCC2)c(OCC)cc1NC(=O)CN1CCCC1`, with 20.8%; and `O=C1CC(=O)C(n2cncn2)C(c2ccc(Cl)cc2Cl)C1` (stereo not given), with 14.4%; and `CN1CCN(S(=O)(=O)c2ccc(NC(=O)c3csc4ccccc34)cc2)CC1`, with -13.4%. For the molecule `O=C(NCCn1ccc2ccccc21)C1CCCCC1`, the inhibition is 1.5%. Turning to `CC(C)c1ccc(-n2nc3ccc(N)cc3n2)cc1`, the inhibition is 55.8% (active). Then `CCNc1nc(Oc2ccc(C(=O)OCC)cc2)nc(N2CCOCC2)n1`, with 10%; and `O=C(Cn1cnc2c(nnn2Cc2ccc(F)cc2)c1=O)NCc1ccc(F)cc1`, with -6.8%. As for `CCOc1ccc(/C=C/[N+](=O)[O-])c2ccccc12`, the inhibition is 55.6% (active). Next, `c1ccc(-c2nc3ccccc3[nH]2)nc1`: 15.7%. Next, `Clc1cccc(Cl)c1Cn1cnc2c(N3CCCCCC3)ncnc21`: 14.8%; `Cc1ccc2nc(/C(C#N)=C\c3ccc(N4CCOCC4)o3)[nH]c2c1`: 59.9% (active).

In the case of `COc1ccc(C(NC(C)=O)c2c(O)ccc3ccccc23)cc1OC` (stereo not given), the inhibition is 8.9%.

With `CC(C(=O)OCC(=O)Nc1ccc(S(=O)(=O)N2CCCCC2)cc1)N1C(=O)c2ccccc2C1=O` (stereo not given), the inhibition is 7.2%.

Consider `CCN1C(=O)/C(=C/C=C2/Sc3ccccc3N2CCO)SC1=S`, for which the inhibition is 8.4%. Next, `Cn1cc(C2CC(c3ccccc3)=NN2C(=O)c2ccccc2)c2ccccc21` (stereo not given): 20.9%; `COc1cccc(C(c2sc3nc(C)nn3c2O)N2CCc3ccccc3C2)c1` (stereo not given): 42.6%. Then `S=C(Nc1ccc2c(c1)OCO2)Nc1ccc2c(c1)OCO2`, with 62.3% (active). For the molecule `O=C(O)C1CN(c2ncccc2[N+](=O)[O-])C1`, the inhibition was 26.1%. As to `Cc1ccc(-n2cccc2/C=C2\C(=N)N3N=C(c4ccco4)SC3=NC2=O)cc1`, the inhibition was -16.6%.

For `O=C(O)Cn1c2ccccc2c2ccccc21`, the inhibition is -2.4%. Next, `Cc1ccc(Nc2nnc(SCc3cc(=O)n4ccsc4n3)s2)c(C)c1`: 8.6%; `CCOC(=O)c1sc(NC(C)=O)c(C(=O)OCC)c1C`: 7.7%; `CCCCn1c2nc3ccccc3nc2c2c(=O)n(C(C)CC)cnc21` (stereo not given): 53.2% (active).

In the case of `CC1=C(n2nnc([N+](=O)[O-])n2)C(c2cccnc2)C(C#N)=C(N)O1` (stereo not given), the inhibition is 59.9% (active). Next, `O=C(CN1C(=O)c2cccc3cccc(c23)C1=O)N1CCN(c2ccccn2)CC1`: -1.5%; `C=CCNC1=C(Cl)C(=O)c2ccccc2C1=O`: 38.6%; `CCOC(=O)C1=C(c2ccccc2)NC(SC)=C(C#N)C1c1cccnc1` (stereo not given): 3.3%. Next, `O=C1C=C(Nc2ccccc2O)c2ccccc2C1=O`: 62.6% (active); `COCCNC(=S)Nc1ccc2nc(N3CCCC3)cc(C)c2c1`: 12.4%. Take `CCc1nnc(NC(=O)c2ccc(N(C)S(=O)(=O)c3ccccc3)cc2)s1`: the inhibition is -6.4%.

For `Cc1cccc(NCN2C(=O)C3C4C=CC(C4)C3C2=O)c1` (stereo not given), the inhibition was 3.7%. With `CCOC(=O)C(=O)Nc1ccc([N+](=O)[O-])cc1OC`, the inhibition is 16.8%.

With `COc1ccc(C(O)c2nccn2C)cc1` (stereo not given), the inhibition is 9.1%.

As for `Cc1c(NC(=O)Oc2ccccc2)sc(=S)n1C`, the inhibition is -4.6%. Next, `CCOC(=O)N1CCN(C(=O)CSc2ccc3nnc(-c4ccncc4)n3n2)CC1`: 8.4%; `O=C(Nc1ccc(S(=O)(=O)Nc2ccc(F)cc2)cc1)c1ccc(CN2CCOCC2)cc1`: 17%; `CCN1CCc2c(C#N)c(N3CCOCC3)nc(NCCO)c2C1`: 57.2% (active). Then `Cc1cc(C)c(NC(=O)COC(=O)Cc2ccsc2)c(C)c1`, with -8.2%; and `CC(=O)N1CCC(N(CCCOC(C)C)C(=O)Nc2ccc(C)c(C)c2)CC1`, with 0.4%. Next, `CC(C)NC(=S)Nc1ccc2[nH]c(=O)[nH]c2c1`: -22%; `CCC(=O)Nc1cc(Cl)ccc1C(=O)O`: -13.8%; `Cc1cccc(C)c1NC(=O)CSc1nnc(Cc2ccccc2)o1`: -13.2%.

For `C/C(=C/C(=O)N1CCc2ccccc21)C(=O)O`, the inhibition is 2.1%. Then `COc1ccc(C(=O)/C=C/Nc2ccc([N+](=O)[O-])cc2)cc1`, with -10.3%; and `O/N=C/c1cn(-c2ccccc2)nn1`, with 6.9%; and `OCCn1c(CSc2nc3ccccc3n2CCO)nc2ccccc21`, with 3%.

With `COc1ccc(-c2nc(C#N)c(N3CCN(c4cccc(Cl)c4)CC3)o2)cc1OC`, the inhibition is 4.2%. Then `Cc1ccc(NS(=O)(=O)c2ccc(Br)s2)nc1`, with 66.2% (active); and `O=C(Nc1ccccc1)C1=C[C@H](c2ccccc2)C[C@H](OCc2ccc(CO)cc2)O1`, with 8.7%; and `CCCCc1ccc(NC(=S)NCCN2CCOCC2)cc1`, with -3.3%. Next, `Cc1cc(=O)oc(C)c1C(=O)OCC(=O)c1ccc(Cl)c(Cl)c1`: 3.4%; `Nc1cc(Cl)nc(N/N=C/c2c(O)ccc3ccccc23)n1`: 13.3%; `CC(=O)c1cc2cc(O)ccc2o1`: 1.7%. Regarding `Cc1cccc(-c2nnc(SCC#N)n2Cc2ccccc2)c1`, the inhibition is -0.8%. Next, `O=[N+]([O-])c1ccc(O)c(C=Nc2cccc3ncccc23)c1`: 52.5% (active).

As to `Nc1cccnc1-n1nc(C(F)(F)F)cc1C(F)(F)F`, the inhibition was -0.6%. In the case of `CCCC(=O)c1ccc(N2CCN(S(=O)(=O)c3ccccc3)CC2)c(F)c1`, the inhibition was 9.7%. Then `c1ccc2c(CCNc3ncnc4nc[nH]c34)cccc2c1`, with 10%; and `CN(C)c1nc(OCCNC(=O)Nc2ccc(Cl)cc2)nc(N(C)C)n1`, with 1.2%.

Regarding `O=C(c1ccc(OC2CCN(Cc3ccccn3)CC2)cc1)N1CCCC(O)C1` (stereo not given), the inhibition is -8.1%.

Turning to `CCN1CCN(c2cc(C)c3cc(NC(=S)NCCCN4CCc5ccccc5C4)ccc3n2)CC1`, the inhibition is 27.2%. In the case of `COCCNC(=O)C1CCCN(c2nn3c(=O)cc(C)nc3s2)C1` (stereo not given), the inhibition is 7.2%.
